Measurements published in PubChem BioAssay.
Activity calls are given as the source filed them. Unless noted, how the calls were made is not given here.

Experiments:
[1] = anti-His antibody binders, primary screen, artefact control for SMM control protein annotation, biochemical, small-molecule microarray, 635 nm fluorescence (AID 1128); conditions: anti-His Alexa647 antibody binding, higher = more signal;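 further: score merges feature fluorescence with signal-to-noise for each printed compound spot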
[2] = system: Human papillomavirus type 1a E7 protein (residues 1-88); test: HPV1a E7 small-molecule binders, primary screen, biochemical, small-molecule microarray, residues 1-88, 635 nm (AID 1129); conditions: small-molecule microarray binding, fluorescence 635 nm; higher = more signal
[3] = molecular target: Focal adhesion kinase 1 (Homo sapiens) (UniProt Q05397); test: small-molecule microarray binders of FAK, primary screen, biochemical, 635/667 nm fluorescence, BSA, DTT (AID 1130); conditions: PTK2 binding, 635 nm fluorescence, higher = more signal;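 further: composite of spot emission at 667 nm and signal to noise over triplicate slides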
[4] = system: Fibrinogen (Alexa647-labelled); test: fibrinogen binders on compound microarrays, profiling panel, artefact control for SMM control-protein annotation, biochemical, small-molecule microarray, 635/667 nm fluorescence (AID 1131); conditions: fibrinogen-A647 binding fluorescence, higher = more signal;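 further: z-score merges 667 nm fluorescence with per-spot signal-to-noise over triplicate slides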
[5] = molecular target: Follistatin (Homo sapiens) (UniProt P19883); test: follistatin binders on small-molecule microarrays, primary screen, biochemical, small-molecule microarray, 635/667 nm fluorescence (AID 1132); conditions: FST binding, 635 nm fluorescence, higher = more signal
[6] = molecular target: Fibroblast growth factor 2 (Homo sapiens) (UniProt P09038); test: FGF2 binders on small-molecule microarrays, primary screen, biochemical, small-molecule microarray, 635/667 nm fluorescence (AID 1133); conditions: small-molecule microarray binding, FGF2, fluorescence 635/667; higher = more signal
[7] = mitochondrial membrane potential change in A549 cells, profiling panel, cell-based, JC-1 fluorescence, basal, 24 h, 100 nL (AID 1138); conditions: higher = more signal;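 further: A549 lung adenocarcinoma cells under basal conditions with no added stimulus; test concentration not given here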
Lefty1 = Lefty1 binders on small-molecule microarrays, primary screen, biochemical, small-molecule microarray, 635/667 nm fluorescence (AID 1139); conditions: small-molecule microarray binding, fluorescence 635/667; higher = more signal
[8] = system: wheat germ agglutinin (Triticum aestivum), Alexa647-labelled; test: wheat germ agglutinin binders on compound microarrays, profiling panel, artefact control for SMM control-protein annotation, biochemical, small-molecule microarray, 635/667 nm fluorescence (AID 1140); conditions: WGA-A647 binding, 635 nm fluorescence, higher = more signal;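 further: score merges 667 nm feature emission with signal to noise over triplicate slides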
[9] = molecular target: Luciferin 4-monooxygenase (Photinus pyralis) (UniProt P08659); test: firefly luciferase enzyme inhibitors, primary screen, biochemical, luminescence, purified enzyme, 2006 set (AID 1141); conditions: SteadyGlo luminescence, 30 min, higher = more signal, called active from +8 up or from −8 down;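 further: cell-free assay with purified firefly luciferase at 100 ng per well in PBS; test concentration not given here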
[10] = system: Wnt5a (protein binding on small-molecule microarray); test: Wnt5a binders on small-molecule microarray, primary screen, biophysical, 635/667 nm fluorescence (AID 1142); conditions: 635 nm fluorescence, higher = more signal;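 further: fluorescence read at 667 nm with signal to noise per printed feature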
[11] = cell viability in Huh7 cells, primary screen, cytotoxicity control for HCV replication inhibitor project, CellTiter-Glo luminescence, basal, 48 h (AID 1143); conditions: Huh7 HCV replicon, higher = more signal, called active from +8 up or from −8 down;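 further: Huh7 hepatoma cells carrying a hepatitis C replication reporter with no stimulus; test concentration not given here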
[12] = P. aeruginosa biofilm formation inhibitors, primary screen, PAO1 strain, BacTiter-Glo luminescence, LB-PBS (AID 1144); conditions: 12 h, higher = more signal
[13] = CREB reporter modulators without forskolin, primary screen, cell-based, PC12, CRE-LacZ reporter, unstimulated (AID 1145); conditions: no forskolin, luminescence, 4.5 h, higher = more signal, called active from +8 up or from −8 down
[14] = CREB reporter modulators under forskolin, primary screen, cell-based, PC12, CRE-LacZ reporter, forskolin-stimulated (AID 1146); conditions: luminescence, 4.5 h, higher = more signal, called active from +8 up or from −8 down;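 further: PC12 cells with 6xCRE LacZ reporter stimulated by forskolin 10 µM; beta-galactosidase reporter signal reflecting CREB driven transcription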
[15] = molecular target: Streptavidin (Streptomyces avidinii) (UniProt P22629); test: streptavidin binders on small-molecule microarray, primary screen, artefact control for SMM compound annotation, biophysical, 635/667 nm fluorescence (AID 1147); conditions: streptavidin binding, higher = more signal;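 further: signal reflects streptavidin binding to arrayed compounds as a control protein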
[16] = small-molecule binders of probe aInhba, primary screen, biochemical, small-molecule microarray, 635/667 nm fluorescence (AID 1148); conditions: higher = more signal;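 further: score merges 667nm spot fluorescence with signal-to-noise for antibody binding to printed compounds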
Torsin-1A (Homo sapiens) [17] = molecular target: Torsin-1A (Homo sapiens) (UniProt O14656); test: torsin A binders from cell lysate, primary screen, small-molecule microarray, wild-type, 635/667 nm (AID 1149); conditions: COS7 hTOR1A-WT lysate, 635 nm fluorescence, higher = more signal
Torsin-1A (Homo sapiens) [18] = molecular target: Torsin-1A (Homo sapiens) (UniProt O14656); test: small-molecule binders of mutant TOR1A in lysate, primary screen, cell lysate, small-molecule microarray, COS7 lysate, 635/667 nm fluorescence (AID 1150); conditions: COS7 hTOR1A mutant lysate, 635 nm fluorescence, higher = more signal;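 further: score pools 667 nm emission and signal to noise measuring lysate protein binding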
[19] = system: Sonic hedgehog protein (Shh); test: small-molecule binders of Shh protein, primary screen, biochemical, small-molecule microarray, 635/667 nm fluorescence (AID 1151); conditions: small-molecule microarray binding, 635 nm fluorescence; higher = more signal;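 further: Shh protein binding to compounds spotted on small-molecule microarray slides; score combines spot fluorescence intensity with signal-to-noise across triplicate slides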

Fibroblast growth factor 2 (Homo sapiens), sequence (P09038 whole entry, looked up): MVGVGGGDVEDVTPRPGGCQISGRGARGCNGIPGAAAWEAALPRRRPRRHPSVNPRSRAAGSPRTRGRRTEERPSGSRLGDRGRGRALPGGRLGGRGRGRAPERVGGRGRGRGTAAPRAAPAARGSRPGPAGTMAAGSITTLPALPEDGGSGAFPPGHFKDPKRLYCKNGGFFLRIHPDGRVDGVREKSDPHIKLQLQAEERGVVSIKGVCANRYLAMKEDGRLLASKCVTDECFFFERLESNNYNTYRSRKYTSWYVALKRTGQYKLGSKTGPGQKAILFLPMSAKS
Streptavidin (Streptomyces avidinii), sequence (P22629 whole entry, looked up): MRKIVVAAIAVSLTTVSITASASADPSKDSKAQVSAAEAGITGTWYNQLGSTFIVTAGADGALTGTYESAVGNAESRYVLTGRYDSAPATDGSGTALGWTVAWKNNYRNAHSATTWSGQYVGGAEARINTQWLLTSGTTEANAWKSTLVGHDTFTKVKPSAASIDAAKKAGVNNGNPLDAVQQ
Focal adhesion kinase 1 (Homo sapiens), sequence (Q05397 whole entry, looked up): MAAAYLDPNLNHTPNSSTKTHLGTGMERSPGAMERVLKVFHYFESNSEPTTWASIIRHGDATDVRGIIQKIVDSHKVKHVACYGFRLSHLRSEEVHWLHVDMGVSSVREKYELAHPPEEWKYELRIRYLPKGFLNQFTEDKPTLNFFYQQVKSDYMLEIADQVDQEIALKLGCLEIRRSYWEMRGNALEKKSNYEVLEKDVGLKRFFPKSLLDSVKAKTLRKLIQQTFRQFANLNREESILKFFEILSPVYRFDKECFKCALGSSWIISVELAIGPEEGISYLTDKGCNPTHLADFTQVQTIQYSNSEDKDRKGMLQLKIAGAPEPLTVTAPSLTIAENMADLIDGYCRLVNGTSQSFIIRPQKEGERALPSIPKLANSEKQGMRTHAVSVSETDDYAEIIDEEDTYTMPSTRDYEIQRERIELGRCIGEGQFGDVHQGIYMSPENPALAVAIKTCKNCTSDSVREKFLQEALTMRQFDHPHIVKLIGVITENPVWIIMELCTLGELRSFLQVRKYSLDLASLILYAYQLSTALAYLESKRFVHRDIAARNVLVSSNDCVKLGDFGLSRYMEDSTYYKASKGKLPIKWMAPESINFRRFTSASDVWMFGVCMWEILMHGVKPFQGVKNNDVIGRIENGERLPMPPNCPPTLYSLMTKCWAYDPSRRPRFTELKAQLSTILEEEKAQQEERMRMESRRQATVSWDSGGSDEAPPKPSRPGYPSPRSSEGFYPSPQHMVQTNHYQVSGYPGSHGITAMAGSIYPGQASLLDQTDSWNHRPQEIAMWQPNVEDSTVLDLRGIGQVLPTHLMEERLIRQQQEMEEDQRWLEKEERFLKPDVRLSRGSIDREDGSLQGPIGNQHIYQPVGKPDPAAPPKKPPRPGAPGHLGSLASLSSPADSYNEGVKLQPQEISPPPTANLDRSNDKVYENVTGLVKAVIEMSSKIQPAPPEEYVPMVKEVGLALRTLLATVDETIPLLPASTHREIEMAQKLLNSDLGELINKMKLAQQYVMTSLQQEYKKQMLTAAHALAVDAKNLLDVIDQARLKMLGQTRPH
Follistatin (Homo sapiens), sequence (P19883 whole entry, looked up): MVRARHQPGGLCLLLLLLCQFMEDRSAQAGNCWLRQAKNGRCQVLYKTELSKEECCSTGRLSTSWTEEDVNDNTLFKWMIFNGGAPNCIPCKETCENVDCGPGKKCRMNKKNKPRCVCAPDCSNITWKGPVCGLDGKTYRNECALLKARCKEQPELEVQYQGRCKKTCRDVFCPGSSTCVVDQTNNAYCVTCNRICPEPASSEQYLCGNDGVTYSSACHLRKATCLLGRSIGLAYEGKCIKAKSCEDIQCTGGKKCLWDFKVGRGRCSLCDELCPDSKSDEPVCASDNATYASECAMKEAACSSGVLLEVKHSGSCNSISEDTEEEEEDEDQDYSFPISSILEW
Torsin-1A (Homo sapiens), sequence (O14656 whole entry, looked up): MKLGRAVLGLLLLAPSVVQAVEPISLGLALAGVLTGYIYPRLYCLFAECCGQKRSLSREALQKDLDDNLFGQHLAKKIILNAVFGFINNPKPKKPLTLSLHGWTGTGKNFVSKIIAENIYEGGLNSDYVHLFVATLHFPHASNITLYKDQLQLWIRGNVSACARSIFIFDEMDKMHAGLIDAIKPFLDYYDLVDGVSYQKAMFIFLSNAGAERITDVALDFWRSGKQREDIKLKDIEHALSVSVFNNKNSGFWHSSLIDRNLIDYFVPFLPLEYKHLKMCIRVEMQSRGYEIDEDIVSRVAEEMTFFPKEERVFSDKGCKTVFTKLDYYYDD
Luciferin 4-monooxygenase (Photinus pyralis), sequence (P08659 whole entry, looked up): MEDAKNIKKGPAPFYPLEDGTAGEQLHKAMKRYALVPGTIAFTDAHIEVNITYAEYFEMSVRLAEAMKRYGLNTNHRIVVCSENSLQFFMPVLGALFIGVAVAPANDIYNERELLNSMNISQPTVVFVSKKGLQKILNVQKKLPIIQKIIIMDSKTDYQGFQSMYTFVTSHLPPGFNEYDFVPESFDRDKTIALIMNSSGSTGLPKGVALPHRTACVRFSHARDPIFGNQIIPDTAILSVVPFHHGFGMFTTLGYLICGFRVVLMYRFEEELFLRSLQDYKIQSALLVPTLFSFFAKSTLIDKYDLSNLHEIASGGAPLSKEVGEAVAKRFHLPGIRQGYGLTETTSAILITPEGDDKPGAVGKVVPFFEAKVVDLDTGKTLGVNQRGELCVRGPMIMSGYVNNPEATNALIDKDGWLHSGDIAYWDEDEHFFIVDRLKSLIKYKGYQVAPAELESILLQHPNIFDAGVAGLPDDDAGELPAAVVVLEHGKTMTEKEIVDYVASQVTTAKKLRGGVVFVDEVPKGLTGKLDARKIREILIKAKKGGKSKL

Row | SMILES | composite z-score [1] | composite z-score [2] | composite z-score [3] | composite z-score [4] | composite z-score [5] | composite z-score [6] | z-score [7] | composite z-score (Lefty1) | composite z-score [8] | z-score [9] | composite z-score [10] | z-score [11] | z-score [12] | z-score [13] | z-score [14] | composite z-score [15] | composite z-score [16] | composite z-score (Torsin-1A (Homo sapiens) [17]) | composite z-score (Torsin-1A (Homo sapiens) [18]) | composite z-score [19]
1 | CCCC[C@H]1C[C@@H]1[C@@H]1N(P(=O)(c2ccccc2)c2ccccc2)[C@](CO)(c2ccccc2)CC12CC2 | 0.108 | 1.12 | 0.737 | 0.936 | 0.156 | -1.11 | -1.75 | -0.519 | 0.434 | 2.75 (inactive) | 0.326 | -3.16 (inactive) | 0.76 (inactive) | -0.561 (inactive) | -1.24 (inactive) | 1.15 | 0.0403 | -0.57 | 0.515 | -1.36
2 | COCCOC(=O)N1C(=O)[C@@]2(c3cc(C#CCC(C(=O)OC)C(=O)OC)ccc31)[C@H](c1ccc(OCCO)cc1)N1[C@H](c3ccccc3)[C@H](c3ccccc3)OC(=O)[C@H]1[C@@H]2C(=O)NC[C@H](O)c1ccccc1 | 1.18 | 1.22 | 0.418 | 0.952 | 1.29 | 1.7 | -0.95 | 1.15 | 0.422 | -0.056 (inactive) | 0.354 | -1.84 (inactive) | -1.29 (inactive) | -1.56 (inactive) | -0.526 (inactive) | 0.521 | 0.281 | 1.72 | 1.18 | 2.14
3 | CS(=O)(=O)CCOC(=O)C1=CC(c2ccc(CO)cc2)=CC(c2cccs2)N(Cc2cccc(OC(F)(F)F)c2)C=C1C(=O)OCCS(C)(=O)=O (stereo not given) | 0.419 | 0.969 | 0.513 | 1.01 | 1.21 | 0.0903 | 1.91 | 0.836 | 0.929 | -1.86 (inactive) | 0.104 | -3.67 (inactive) | 0.676 (inactive) | 0.695 (inactive) | -2.12 (inactive) | 1.72 | 0.0047 | 1.45 | 0.543 | 0.75
4 | [N-]=[N+]=NCc1ccccc1C[C@@]1(C(=O)NCc2ccccc2)N=C(c2ccc(OCCCO)cc2)O[C@@H]1c1ccccc1CN=[N+]=[N-] | 1.44 | 1.17 | 0.96 | 0.915 | 0.557 | 0.0516 | 0.573 | -0.621 | 1.03 | 0.0675 (inactive) | 0.262 | -3.35 (inactive) | 0.503 (inactive) | 0.297 (inactive) | 0.448 (inactive) | 1.19 | 0.406 | 0.327 | 0.367 | -0.603
5 | CN1C(=O)C2C=CC(C(O)c3ccccc3)N(NC(=O)OC(C)(C)C)C2C1=O (stereo not given) | 0.884 | 1.12 | 0.164 | 0.513 | -0.0714 | -0.27 | -0.165 | -0.525 | 1.05 | 0.22 (inactive) | 0.126 | 0.413 (inactive) | 0.316 (inactive) | 0.443 (inactive) | 0.955 (inactive) | 0.134 | -0.128 | -0.365 | 0.0838 | -0.582
